For 27 compounds, Potency results are on record in PubChem BioAssay (Tox21).

Assay [1] can be described thus: qHTS assay to identify aromatase inhibitors - cell viability counter screen (AID 743084).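 Note: cells stimulated with testosterone during compound exposure; nearly all actives have a fitted effect of over 55% in size.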 Note: potency is the fitted concentration of half-maximal effect. On the technique in general: Quantitative high-throughput screening tests each substance at several concentrations.
Assay [2] addresses Aryl hydrocarbon receptor (Homo sapiens) (UniProt P35869). Kind of assay: qHTS assay to identify small molecule that activate the aryl hydrocarbon receptor (AhR) signaling pathway (AID 743085).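 For activation: HG2L7.5c1 human HepG2 liver cells with stably integrated DRE-driven firefly reporter; series mostly up to about 70 µM.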 Note: nearly all actives have a fitted effect of over 15% in size. Note: potency is the fitted concentration of half-maximal effect. A digest of the protocol: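 Luminescence (ONE-Glo) from a dioxin-responsive-element luciferase reporter in HG2L7.5c1 HepG2 cells after 24 hr compound exposure at 37C; viability measured by CellTiter-Fluor fluorescence beforehand.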

The nature of assay [3]: qHTS assay to identify small molecule that activate the aryl hydrocarbon receptor (AhR) signaling pathway - cell viability counter screen (AID 743086). Note: nearly all actives have a fitted effect of over 45% in size. Note: potency is the fitted concentration of half-maximal effect. A digest of the protocol:
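Cytotoxicity counter screen: CellTiter-Fluor signal (30 min, 37 C) in 4000 HepG2 cells/well carrying the DRE-luciferase reporter, following 24 h compound exposure at 37 C.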

The target in assay [4] is Peroxisome proliferator-activated receptor gamma (Homo sapiens) (UniProt P37231). Nature of the assay: qHTS assay to identify small molecule agonists of the peroxisome proliferator-activated receptor gamma (PPARg) signaling pathway (AID 743094; active = well fitted activation curve with a large enough effect in the signal ratio in the repeat runs, not every such curve was filed as active; the % refers to the signal ratio). A digest of the protocol:
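Quantitative HTS agonist mode: stable HEK293H line with UAS-beta-lactamase reporter under PPARg control, 17 h compound exposure at 37C, fluorescence after 1 h FRET substrate loading at room temperature.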

Assay [5] has the same target. Kind of assay: qHTS assay to identify small molecule antagonists of the peroxisome proliferator-activated receptor gamma (PPARg) signaling pathway (AID 743191; calls by dose curve; note: nearly all actives have a fitted effect of over 30% in size; note: potency is the fitted concentration of half-maximal effect). A digest of the protocol: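 Beta-lactamase reporter under UAS control in HEK293H PPARg-bla cells; compound treatment 17 h at 37C. Read-out: fluorescence intensity after 1 h room-temperature incubation with LiveBLAzer B/G FRET substrate.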

Assay [6] in a line: qHTS assay to identify small molecule antagonists of the peroxisome proliferator-activated receptor gamma (PPARg) signaling pathway - cell viability counter screen (AID 743194). Note: nearly all actives have a fitted effect of over 55% in size. The following applies: Potency: co-treated with 50 nM rosiglitazone unless noted. A digest of the protocol: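 Viability was measured as CellTiter-Glo luminescence in GeneBLAzer PPARg UAS-bla HEK293H cells. These cells had been exposed 17 h at 37 C to compounds together with rosiglitazone at 50 nM final, with the beta-lactamase readout taken in the same wells.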

The nature of assay [7]: qHTS assay for small molecule agonists of the antioxidant response element (ARE) signaling pathway (AID 743202; active = well fitted activation curve with a large enough effect in the signal ratio in the repeat runs, not every such curve was filed as active; the % refers to the signal ratio; note: potency is the fitted concentration of half-maximal effect). A digest of the protocol: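 Quantitative high-throughput format in HepG2 cells bearing an integrated ARE-beta-lactamase reporter. Compound exposure lasted 16 h at 37 C, and fluorescence was read 2 h after adding LiveBLAzer B/G substrate at room temperature.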
The nature of assay [8]: qHTS assay for small molecule activators of the heat shock response signaling pathway - cell viability counter screen (AID 743209). Note: nearly all actives have a fitted effect of over 50% in size. Note: potency is the fitted concentration of half-maximal effect. A digest of the protocol:
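First, HSE-bla HeLa cells were seeded at 1500 cells/well and kept overnight at 37 C. Next, compounds were pinned in and incubated 5 h. After the FRET substrate step, CellTiter-Glo was added and luminescence read 30 min later.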

A short description of assay [9]: qHTS assay for small molecule activators of the heat shock response signaling pathway (AID 743210; active = well fitted activation curve with a large enough effect in the signal ratio in the repeat runs, with a control signal flat, not every such curve was filed as active; the % refers to the signal ratio;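 note: HeLa cells with beta-lactamase reporter driven by heat shock elements; series mostly up to about 63 µM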). A digest of the protocol:
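HeLa HSE-bla cells, overnight plating; cpd in DMSO 5 h, 37 C; LiveBLAzer B/G FRET substrate 2.5 h RT; fluorescence intensity read.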

A short description of assay [10]: qHTS assay for small molecule agonists of the antioxidant response element (ARE) signaling pathway - cell viability counter screen (AID 743203; calls by dose curve; note: nearly all actives have a fitted effect of over 55% in size; note: potency is the fitted concentration of half-maximal effect). A digest of the protocol: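 Seeded at 2,000 cells/well, ARE-bla HepG2 cells were incubated 5 hrs before compound addition. After 16 hrs of treatment at 37C with 5% CO2, CellTiter-Glo reagent was added and luminescence read 30 min later.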

“And” between values parts separate entries of the source, which are not always exact repeats. Equal values may be shown once. Inconclusive results are not listed. Where a structure was tested more than once in an assay, its records may differ in their call. The source made the active and inactive calls. Unless noted, calls come from the whole dose curve; as a rule, active = well fitted curve in the direction sought with a large enough effect in the repeat runs; inconclusive = weak or mixed curves; inactive = no such curve, though single readings can be large; an effect the other way counts as inactive or inconclusive.

Peroxisome proliferator-activated receptor gamma (Homo sapiens), sequence (P37231 whole entry, looked up): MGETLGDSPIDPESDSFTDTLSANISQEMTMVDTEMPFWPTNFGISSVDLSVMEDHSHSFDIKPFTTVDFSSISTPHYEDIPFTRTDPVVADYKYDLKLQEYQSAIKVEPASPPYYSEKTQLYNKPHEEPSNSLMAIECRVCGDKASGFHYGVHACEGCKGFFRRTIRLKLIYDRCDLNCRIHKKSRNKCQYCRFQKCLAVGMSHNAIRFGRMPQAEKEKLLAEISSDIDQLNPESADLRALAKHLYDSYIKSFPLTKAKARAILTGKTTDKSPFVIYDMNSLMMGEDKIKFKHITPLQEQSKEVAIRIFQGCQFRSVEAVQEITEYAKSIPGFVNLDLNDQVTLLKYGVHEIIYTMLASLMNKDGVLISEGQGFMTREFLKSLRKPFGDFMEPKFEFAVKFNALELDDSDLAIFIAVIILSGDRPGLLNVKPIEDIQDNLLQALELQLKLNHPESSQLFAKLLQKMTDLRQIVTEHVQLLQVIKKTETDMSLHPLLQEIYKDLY
Aryl hydrocarbon receptor (Homo sapiens), sequence (P35869 whole entry, looked up): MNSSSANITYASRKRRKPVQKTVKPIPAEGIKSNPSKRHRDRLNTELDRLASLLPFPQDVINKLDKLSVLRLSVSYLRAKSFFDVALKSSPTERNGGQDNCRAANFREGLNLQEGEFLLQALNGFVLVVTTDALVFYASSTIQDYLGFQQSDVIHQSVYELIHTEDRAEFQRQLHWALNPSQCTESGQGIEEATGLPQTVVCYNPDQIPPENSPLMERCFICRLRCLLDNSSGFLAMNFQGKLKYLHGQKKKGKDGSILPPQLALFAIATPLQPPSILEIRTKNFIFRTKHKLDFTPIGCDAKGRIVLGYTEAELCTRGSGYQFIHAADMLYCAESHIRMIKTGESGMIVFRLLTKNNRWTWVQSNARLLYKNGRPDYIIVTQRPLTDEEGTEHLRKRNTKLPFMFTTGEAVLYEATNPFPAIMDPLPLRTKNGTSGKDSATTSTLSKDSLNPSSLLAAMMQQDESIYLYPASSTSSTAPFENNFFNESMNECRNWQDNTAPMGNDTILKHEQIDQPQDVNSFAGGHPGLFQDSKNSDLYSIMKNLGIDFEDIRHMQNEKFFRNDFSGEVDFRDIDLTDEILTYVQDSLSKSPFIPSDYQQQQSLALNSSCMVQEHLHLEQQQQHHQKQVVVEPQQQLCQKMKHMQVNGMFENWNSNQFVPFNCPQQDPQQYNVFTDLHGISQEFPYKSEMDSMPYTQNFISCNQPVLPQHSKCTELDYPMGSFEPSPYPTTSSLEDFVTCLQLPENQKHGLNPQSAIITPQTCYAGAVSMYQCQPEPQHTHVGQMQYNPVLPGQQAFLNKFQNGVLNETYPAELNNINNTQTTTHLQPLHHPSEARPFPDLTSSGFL

For the compound `COP(=S)(OC)SCn1nnc2ccccc2c1=O`, the Potency entry in [1], in assay [2], in assay [3], in assay [4], in [6] and in assay [7] was “inactive” each time. Also, the Potency result in [8] and in [9] was “inactive” each time. Also, the Potency in assay [5] was 49 µM (active).

Consider `N#Cc1cccnc1`, for which the Potency entry in assay [1], in [2], in [3], in [4], in [5] and in assay [6] was “inactive” in each case. Further, the Potency result in assay [7], in [8] and in assay [9] was “inactive” each time.

As to `COc1ccc(O)c(C(C)(C)C)c1`, the Potency result in assay [1], in [2], in assay [3], in assay [4], in assay [5] and in assay [6] was “inactive” throughout. The Potency entry in assay [10], in assay [8] and in assay [9] was “inactive” in each case.

As for `C[C@]12CC[C@H]3[C@@H](CCC4=CC(=O)CC[C@@H]43)[C@@H]1CC[C@@H]2O`, the Potency result in [1], in assay [2], in [3], in assay [4], in [6] and in assay [8] was “inactive” each time. Also, the Potency entry in assay [9] is “inactive”. In [7], the Potency was 34.1 µM (active).

As to `Cc1ccc(N=CN(C)C=Nc2ccc(C)cc2C)c(C)c1`, the Potency entry in [1], in assay [3], in [4], in assay [5], in assay [7] and in [10] was “inactive” throughout. Further, the Potency result in assay [8] and in [9] was “inactive” each time. In assay [2], the Potency result is “inactive and 48.8 µM (active)”.

For `COP(=O)(NC(C)=O)SC` (stereo not drawn), the Potency entry in assay [1], in assay [2], in assay [3], in assay [4], in [5] and in [7] was “inactive” throughout. Further, the Potency result in assay [8] and in assay [9] was “inactive” in each case.

With `ClC(Cl)=C(Cl)C(Cl)=C(Cl)Cl`, the Potency entry in assay [1], in assay [2], in assay [3], in assay [4], in assay [5] and in assay [7] was “inactive” in each case. For the same compound, the Potency entry in assay [10], in assay [8] and in assay [9] was “inactive” in each case.

With `CCOP(=S)(OCC)SCn1c(=O)oc2cc(Cl)ccc21`, the Potency result in assay [1], in assay [3], in assay [4], in assay [5], in [10] and in assay [8] was “inactive” throughout. Further, in [9], the Potency result is “inactive”. Further, the Potency in assay [2] is 32.9 µM (active) and 61.1 µM (active); in assay [7], 9.69 µM (active).

On to `C=CC(Cl)CCl` (stereo not drawn), for which the Potency result in assay [1], in assay [2], in assay [3], in [4], in assay [5] and in assay [7] was “inactive” in each case. Besides, the Potency entry in [8] and in assay [9] was “inactive” each time.

For `CC(C)=CC1C(C(=O)OCN2C(=O)C3=C(CCCC3)C2=O)C1(C)C` (stereo not drawn), the Potency entry in [1], in assay [2], in assay [3], in assay [4], in [7] and in assay [10] was “inactive” throughout. In addition, the Potency result in assay [8] was “inactive”. Also, the Potency in assay [5] is 11.9 µM (active).

`COc1ccc(C=O)cc1OC`: the Potency entry in assay [1], in assay [2], in assay [3], in assay [4], in [5] and in assay [7] was “inactive” throughout. Also, the Potency result in [8] and in assay [9] was “inactive” throughout.

Consider `CC1(C)Cc2cccc(O)c2O1`, for which the Potency entry in assay [1], in [2], in assay [3], in [4], in assay [5] and in [7] was “inactive” in each case. For the same compound, the Potency result in assay [8] and in assay [9] was “inactive” in each case.

With `CCC1(c2ccc(N)cc2)CCC(=O)NC1=O` (stereo not drawn), the Potency result in assay [1], in assay [2], in assay [3], in assay [4], in assay [5] and in [6] was “inactive” throughout. Besides, the Potency entry in [10], in [8] and in assay [9] was “inactive” each time.

For `Cn1c(-c2ccccc2)cc(-c2ccccc2)[n+]1C`, the Potency result in assay [1], in [2], in assay [3], in [4], in assay [5] and in assay [10] was “inactive” each time. In addition, the Potency entry in [8] is “inactive”.

Turning to `CC1=C(C(=O)Nc2ccccc2)SCCO1`, the Potency entry in [1], in assay [3], in [4], in assay [5], in [7] and in assay [10] was “inactive” in each case. Besides, the Potency entry in assay [8] and in [9] was “inactive” in each case. Further, the Potency in assay [2] was 27.8 µM (active) and 24.3 µM (active).

In the case of `COP(=S)(OC)Oc1ccc(Sc2ccc(OP(=S)(OC)OC)cc2)cc1`, the Potency result in assay [1], in [2], in assay [3], in assay [4], in [7] and in assay [8] was “inactive” each time. The Potency in assay [10] is 43.3 µM (active) and inactive.

As for `CC[n+]1c(-c2ccccc2)c2cc(N)ccc2c2ccc(N)cc21`, the Potency result is “inactive and 30.5 µM (active)” in assay [1]; 26.6 µM (active) and 29.8 µM (active) and 12.1 µM (active) in assay [2]; “inactive and 12.1 µM (active)” in assay [3]; 48.8 µM (active) and 26.6 µM (active) in assay [5]. For the same compound, the Potency result in [4] and in assay [8] was “inactive” each time.

Take `CC1(C)C(C(=O)OC(C#N)c2cccc(Oc3ccccc3)c2)C1(C)C` (stereo not drawn): the Potency entry in assay [1], in assay [2], in [3], in [4], in assay [5] and in [7] was “inactive” in each case. The Potency entry in [10], in assay [8] and in assay [9] was “inactive” in each case.

For `CNC(=O)Oc1cccc2c1OC(C)(C)C2`, the Potency result in assay [1], in assay [2], in assay [3], in assay [4], in assay [5] and in assay [7] was “inactive” in each case. The Potency entry in assay [10], in assay [8] and in assay [9] was “inactive” throughout.

On to `CC(C)(O)C#N`, for which the Potency result in assay [1], in assay [2], in assay [3], in [4], in [6] and in assay [7] was “inactive” in each case. In addition, the Potency entry in assay [10], in assay [8] and in assay [9] was “inactive” each time.

`C[C@]12CCC(=O)C=C1CC[C@@H]1[C@@H]2CC[C@@]2(C)[C@H]1CC[C@]2(C)O`: the Potency result in [1], in [2], in assay [3], in assay [4], in [6] and in assay [10] was “inactive” in each case. The Potency entry in assay [8] and in assay [9] was “inactive” each time.

On to `CC(C)CON=O`, for which the Potency entry in assay [1], in [2], in assay [3], in [4], in [5] and in [7] was “inactive” throughout. Further, the Potency entry in assay [10], in assay [8] and in assay [9] was “inactive” throughout.

Regarding `CCOS(=O)(=O)OCC`, the Potency entry in assay [1], in assay [2], in assay [3], in [4], in assay [5] and in assay [7] was “inactive” in each case. Moreover, the Potency result in [10] and in assay [8] was “inactive” throughout.

Take `CSc1nc(NC(C)C)nc(NC(C)C)n1`: the Potency result in assay [1], in [2], in assay [3], in [4], in [8] and in assay [9] was “inactive” in each case.

Consider `CCCCCCCCCC(CC)c1ccc(S(=O)(=O)O)cc1` (stereo not drawn), for which the Potency entry in [1], in [3] and in assay [7] was “inactive” in each case. Moreover, in assay [8], the Potency result was “inactive and 39.9 µM (active)”.

With `ClCC(Cl)CCl`, the Potency entry in assay [3], in [7], in [8] and in [9] was “inactive” throughout.

For the compound `CCC(=O)Nc1ccc(Cl)c(Cl)c1`, the Potency result in assay [1], in assay [3], in assay [4], in [10], in [8] and in assay [9] was “inactive” throughout. The Potency in assay [2] was 54.5 µM (active).
